Data reported in paper PMC5540273 (PLoS ONE, 2017).

test system: FYN; details: concentration: 1 μM, replicates: in singlicate; n = 1
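Note: KINOMEscan kinase panel screen.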

Structure (SMILES) | %Inh [%]
Fc1ccc(-c2ncn(CCCN3CCOCC3)c2-c2cccnc2)cc1 [SB-211743] | 0
COc1cc2ncn(-c3cc(OCc4sccc4Cl)c(C(N)=O)s3)c2cc1OC [GSK448459] | 15
Cl.Nc1ncnc2occ(-c3ccc(NC(=O)Nc4cc(C(F)(F)F)ccc4F)cc3)c12 [SB-707548] | 22
NS(=O)(=O)CCc1cccc(Nc2nccc(-c3c(-c4cccc(NC(=O)c5c(F)cccc5F)c4)nn4ccccc34)n2)c1 [GSK336735] | 96.7
O=C(NCCNc1ccnc(Nc2ccc(F)cc2)n1)c1cc2ccccc2s1 [GSK1379874] | 0
CCc1ccnc(/C=C/c2n[nH]c3cc(Sc4ccccc4C(=O)NC)ccc23)c1 | 0
CC(C)Oc1ccc2c(-c3ccnc(Nc4ccc(N5CCN(C)CC5)cc4)n3)cnn2n1 [GW696155] | 53
Cc1nnc(-c2ccc3ncc(-c4ccc(S(C)=O)cc4)n3c2)o1 (stereo not shown) | 10
O=C(NCCNc1ccnc(Nc2ccc(F)cc2)n1)Nc1ccccc1F [GSK1379880] | 28
NS(=O)(=O)c1cccc(-c2ccc3ncc(N4CCOCC4)nc3c2)c1 [GSK1535721] | 16
CN(C(=O)c1ccc(-c2cc(-c3c[nH]nc3-c3ccccn3)ccn2)cc1)C1CCOCC1 [GW810083] | 1
O=C(Nc1cccc(-c2nn3ncccc3c2-c2ccnc(Nc3cccc(C(F)(F)F)c3)n2)c1)c1c(F)cccc1F [GSK299495] | 62
Cc1c(Cn2c(C)nn3c(=O)cc(N4CCOC(C)C4)nc23)cccc1C(F)(F)F (stereo not shown) [GSK2344444] | 2
NCC(NC(=O)c1cc(-c2cn[nH]c2)c(-c2ccnc3[nH]ccc23)s1)c1ccccc1.O=C(O)C(F)(F)F.O=C(O)C(F)(F)F (stereo not shown) [GSK1325775] | 25
O=C(NCCCN1CCOCC1)c1cccc(Nc2nccc(Nc3ccc(Oc4ccccc4)cc3)n2)c1 [GW663929] | 93.5
O=C1NC(=O)C(N2CCc3ccccc32)=C1c1cccc(Cl)c1 [SB-408010] | 0
Fc1ccc(-c2ncn(CCCN3CCOCC3)c2-c2ccccn2)cc1 [SB-211742] | 0

Structure (SMILES) | %Inh [%]
N#Cc1ccc(-c2cc(-c3c[nH]nc3-c3ccccn3)ccn2)cc1 [GW693028] | 0
[2H]C([2H])(c1cccc(C(F)(F)F)c1C)n1ccn2c(=O)nc(N3CCOCC3)cc12 [GSK2336394] | 44
COc1ccc(COc2cc(-n3cnc4ccccc43)sc2C(N)=O)cc1 [GSK1024304] | 16
O=c1cc(N2CCOCC2)nc2n(Cc3cccc(C(F)(F)F)c3)ccn12 [GSK2297543] | 42
COC(=O)Nc1nc2cc(Oc3ccc(NC(=O)Nc4cc(F)ccc4F)cc3)ccc2[nH]1.Cl [GW701424] | 0
CN1c2ccc(CNc3ccc(F)cc3)cc2-c2c(cnn2C)S1(=O)=O | 4
Cc1ccc(NC(=O)c2ccnc(N3CCN(C)CC3)c2)cc1-c1ccc(C(=O)NCC2CC2)cc1 [GW775604] | 0
COc1ccc(Nc2nccc(N3CCC(NC(=O)Nc4cccc(C(C)=O)c4)C3)n2)cc1 (stereo not shown) [GSK1379731] | 1
Cn1cc(-c2ccc3c(c2)CCN3C(=O)Cc2ccccc2Cl)c2c(N)ncnc21 [GSK2608885] | 97.1
COc1ccc(Nc2nccc(N3CCC(NC(=O)Nc4cc(C)ccc4C)C3)n2)cc1 (stereo not shown) [GSK1379741] | 2
COc1cc2c(cc1OCCN1CCN(C)CC1)ncc1c3ccc(C#N)cc3[nH]c21 | 25
CSc1ccc(-c2cc3ncnc(SCC(=O)O)c3s2)cc1 | 4
Cc1cccc(Cn2ccn3c(=O)cc(N4CCOCC4)nc23)c1 [GSK2297542] | 21
Nc1nc(-c2ccc3c(N)n[nH]c3c2)cc(N2CCCC2)n1 [GSK2227430] | 0
Cc1cccc(-c2nc(Nc3ccc4ncsc4c3)c3ccccc3n2)n1 [GW867588] | 4
CCn1cnc2c(N)ncnc21 [GW345098] | 15
O=C(NOCC1CC1)c1ccc(F)c(F)c1Nc1ccc(I)cc1Cl | 0
